Sampled rows, rich in hits. Any-hit rate of the full collection: about 2.4%.
B2AR arrestin: qHTS assay of beta-arrestin-biased ligands of beta2-adrenergic receptor. beta-arrestin recruitment to beta2AR, cell-based reporter. Potency, µM (titrated, usually from 46.1 µM), actives largely listed as activators. 330,000 tested, 0.02% active. AID 492947, 2010; active = well fitted activation curve with a large enough effect; note: nearly all actives have a fitted effect of over 65% in size
Target sequence (P07550 whole entry, looked up): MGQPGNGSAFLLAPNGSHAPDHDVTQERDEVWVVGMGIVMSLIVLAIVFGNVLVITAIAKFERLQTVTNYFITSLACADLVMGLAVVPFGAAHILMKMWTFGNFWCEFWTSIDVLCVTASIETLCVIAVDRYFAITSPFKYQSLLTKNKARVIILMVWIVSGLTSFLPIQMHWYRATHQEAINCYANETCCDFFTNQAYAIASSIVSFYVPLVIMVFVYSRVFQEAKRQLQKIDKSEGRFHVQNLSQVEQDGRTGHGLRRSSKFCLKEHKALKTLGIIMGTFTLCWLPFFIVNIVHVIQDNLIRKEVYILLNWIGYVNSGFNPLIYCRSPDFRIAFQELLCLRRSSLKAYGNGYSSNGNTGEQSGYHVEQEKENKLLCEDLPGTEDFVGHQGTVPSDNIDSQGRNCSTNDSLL
D2 ag-1: HTS Assay for Allosteric Agonists of the Human D2 Dopamine Receptor: Primary Screen for Agonists. D(2) dopamine receptor (Homo sapiens), P14416. HEK293 T-REx D2 cells, calcium flux agonist mode. activation, % at 2 µM. 340,000 tested, 0.53% active. AID 485358, 2010;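 active = activation over 3 SD above normal in the single-dose calcium agonist read, cut at about 30% in these data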
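Calcium-flux readout, 1 cycle/sec over 180 s following compound pin transfer, in inducible HEK293 Trex D2 cells (force-coupled); dopamine controls included. Positive calcium responses during this window marked compounds as potential agonists.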
D2 PAM-1: HTS Assay for Positive Allosteric Modulators of the Human D2 Dopamine Receptor: Primary Screen for Potentiators. 340,000 tested, 0.34% active. HEK293 T-REx D2, calcium flux, EC20 dopamine potentiation. D(2) dopamine receptor (Homo sapiens), P14416. potentiation, % at 10 µM. AID 485347, 2010;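 active = potentiation over 3 SD above the plate norm, cut at about 30% in these data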
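Primary screen. Calcium kinetics in induced HEK293 T-REx D2 cells: compound pre-addition 180 s, EC20 dopamine, 180 s more.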
D2 ag-2: Beta-Arrestin HTS for Positive Allosteric Modulators of the Human D2 Dopamine Receptor: Agonists; AID 624465, 2012; 360,000 tested, 0.084% active; DiscoveRx PathHunter D2 beta-arrestin, luminescence, 90 min; 100% = 57 uM dopamine signal; D(2) dopamine receptor (Homo sapiens), P14416; activation, % (test concentration not listed); in the data active = activation above about 40%
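DiscoveRx PathHunter D2 beta-arrestin cells (2,100/well) attached overnight, then compound-stimulated 90 min at 37 C in HBSS/10 mM HEPES/0.1% Tween-20 buffer; beta-galactosidase complementation read by luminescence after 1 h at ambient temperature. Dopamine 57 uM final (EC100) as control.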
D2 antagonist: HTS Assay for Allosteric Antagonists of the Human D2 Dopamine Receptor: Primary Screen for Antagonists; D(2) dopamine receptor (Homo sapiens), P14416; HEK293 TREx D2 cells, calcium flux, dopamine EC80; inhibition, % at 10 µM; 340,000 tested, 2% active; AID 485344, 2010; in the data active = inhibition above about 30%; inactive = below that, where a call was filed
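Measurement of antagonist activity uses fluorescent calcium dye in inducible HEK293 T-REx D2 cells: 10 s baseline, compound addition with 180 s read, EC80 dopamine addition with a further 180 s read.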
D2 PAM-2: Beta-Arrestin HTS for Positive Allosteric Modulators of the Human D2 Dopamine Receptor: Potentiators; D(2) dopamine receptor (Homo sapiens), P14416; DiscoveRx D2 beta-arrestin cells, luminescence, 90 min; 100% = 57 uM dopamine signal; potentiation, % (test concentration not listed); 360,000 tested, 0.23% active; in the data active = potentiation above about 50%
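D2 cells co-treated with compound plus 50 nM dopamine (EC20) for 90 min at 37 deg C to detect potentiation. Beta-arrestin recruitment was read as enzyme-fragment luminescence after 1 h at ambient temperature. Full response was set by 57 uM dopamine.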
A number is an active result.

For CCC1CCCCN1CCCNC(=O)c1ccc2c(c1)N(Cc1ccc(F)cc1)C(=O)c1ccccc1S2=O (stereo not drawn) the results were B2AR arrestin inactive, D2 ag-1 inactive, D2 PAM-1 inactive, D2 ag-2 inactive, D2 antagonist inactive and D2 PAM-2 inactive.
O=C1N[C@@H](Cc2cnc[nH]2)C(=O)N2CCC[C@@H]12 was read as B2AR arrestin inactive, D2 ag-1 inactive, D2 PAM-1 inactive, D2 ag-2 inactive, D2 antagonist 45 and D2 PAM-2 inactive.
For COc1ccc(S(=O)(=O)N(CC(=O)NCC2CCCO2)c2ccc(Cl)cc2)cc1 (stereo not drawn) the results were B2AR arrestin inactive, D2 ag-2 inactive and D2 PAM-2 inactive.
`CCc1nc2ccc(C(=O)Nc3cccc(OC)c3)cn2c1N(CC)CCOC` gave D2 ag-2 inactive and D2 PAM-2 inactive.
Screening Cc1oc(-c2cccc(Cl)c2)nc1CN1CCC(C(=O)NCCCN2CCN(c3cccc(Cl)c3)CC2)CC1 returned D2 PAM-1 inactive.
Screening COc1ccc(S(=O)(=O)NC(C)C(=O)N2CCCC2)cc1Cl (stereo not drawn) returned B2AR arrestin inactive, D2 ag-1 inactive, D2 PAM-1 inactive, D2 ag-2 inactive, D2 antagonist inactive and D2 PAM-2 inactive.
For CN(CCNC(=O)CCCOc1cc(=O)n(C)c2ccccc12)Cc1ccccc1 the results were B2AR arrestin inactive, D2 ag-1 inactive, D2 ag-2 inactive, D2 antagonist 47 and D2 PAM-2 inactive.
COc1cccc(C(=O)C2CCCN(C/C=C/c3ccccc3OC)C2)c1 (stereo not drawn) was read as B2AR arrestin inactive, D2 ag-1 inactive, D2 PAM-1 inactive, D2 ag-2 inactive, D2 antagonist inactive and D2 PAM-2 inactive.
`O=C(c1cccc(NS(=O)(=O)c2ccc(F)cc2)c1)N1CCN(c2ccccc2)CC1` gave B2AR arrestin inactive, D2 ag-1 inactive, D2 PAM-1 inactive, D2 ag-2 inactive, D2 antagonist inactive and D2 PAM-2 inactive.
O=C(N/N=C/c1ccc(N2CCCC2)c([N+](=O)[O-])c1)c1cccnc1 was read as B2AR arrestin inactive, D2 ag-1 inactive, D2 PAM-1 inactive, D2 ag-2 inactive, D2 antagonist 40.6 and D2 PAM-2 inactive.
Screening O=C(COC(=O)c1ccc([N+](=O)[O-])o1)c1ccccc1 returned B2AR arrestin inactive, D2 ag-1 inactive, D2 PAM-1 inactive, D2 ag-2 inactive, D2 antagonist inactive and D2 PAM-2 65.
Screening COC(=O)c1cccc(Nc2ncnc3ccc(C)cc23)c1 returned B2AR arrestin inactive, D2 ag-1 inactive, D2 PAM-1 inactive, D2 ag-2 inactive, D2 antagonist inactive and D2 PAM-2 inactive.
CCN1CCCC1CNC(=O)c1ccccc1Cl (stereo not drawn) was read as B2AR arrestin inactive, D2 ag-2 inactive and D2 PAM-2 inactive.
For COc1cccc(/C(O)=C2/C(=O)C(=O)N(CCN(C)C)C2c2ccc(Br)cc2)c1 (stereo not drawn) the results were B2AR arrestin inactive, D2 ag-1 inactive, D2 PAM-1 inactive, D2 ag-2 inactive, D2 antagonist inactive and D2 PAM-2 inactive.
For Nc1ccc(-c2nc3ccc(-c4nc5ccccc5o4)cc3[nH]2)cc1 the results were B2AR arrestin inactive, D2 ag-1 inactive, D2 PAM-1 inactive, D2 ag-2 inactive, D2 antagonist inactive and D2 PAM-2 64.6.
For COc1ccccc1CCNC(=O)NC1CCCCC1 the results were B2AR arrestin inactive, D2 ag-1 inactive, D2 PAM-1 inactive, D2 ag-2 inactive, D2 antagonist inactive and D2 PAM-2 inactive.
For Cc1oc(-c2ccccc2)cc1C(=O)NC1CCN(Cc2ccccc2)CC1 the results were B2AR arrestin inactive, D2 ag-1 inactive, D2 PAM-1 inactive, D2 ag-2 inactive, D2 antagonist 69 and D2 PAM-2 inactive.
Screening Cc1ccc2c(c1Br)/C(=N/N1C(=O)c3ccccc3C1=O)C(=O)N2 returned B2AR arrestin inactive, D2 ag-1 inactive, D2 PAM-1 inactive, D2 ag-2 inactive, D2 antagonist inactive and D2 PAM-2 inactive.
Screening OC(COc1c(F)cc(Br)cc1F)CN1CCc2ccccc2C1 (stereo not drawn) returned B2AR arrestin inactive, D2 ag-1 inactive, D2 PAM-1 inactive, D2 ag-2 inactive, D2 antagonist 64.8 and D2 PAM-2 inactive.
Screening COc1ccc(-n2c(SCC(=O)NC3CCCCC3)nc3ccsc3c2=O)cc1 returned B2AR arrestin inactive, D2 ag-1 inactive, D2 PAM-1 inactive, D2 ag-2 inactive, D2 antagonist inactive and D2 PAM-2 inactive.
Screening CC(C)Oc1ccc(S(=O)(=O)N2CCCCC2)cc1NC(=O)CN1CCCC1c1cccs1 (stereo not drawn) returned B2AR arrestin inactive, D2 ag-1 inactive, D2 PAM-1 inactive, D2 ag-2 inactive, D2 antagonist 33 and D2 PAM-2 inactive.
For COC(=O)c1[nH]c2cccc(OC)c2c1NC(=O)CCN1CCSCC1 the results were B2AR arrestin inactive, D2 ag-1 inactive, D2 PAM-1 inactive, D2 ag-2 inactive, D2 antagonist inactive and D2 PAM-2 inactive.
Screening CCc1ccc(NS(=O)(=O)c2c(C(=O)N3CCOCC3)c(C)n(C)c2C)cc1 returned B2AR arrestin inactive, D2 ag-1 inactive, D2 PAM-1 inactive, D2 ag-2 inactive, D2 antagonist inactive and D2 PAM-2 inactive.
O=[N+]([O-])c1nn(-c2ccc3c(c2)OCCO3)n(O)c1=Nc1ccc(Cl)cc1 was read as B2AR arrestin inactive, D2 ag-1 inactive, D2 PAM-1 inactive, D2 ag-2 inactive, D2 antagonist inactive and D2 PAM-2 51.0.
For Cn1nccc1C(=O)NC1CCN(Cc2ccccc2)CC1 the results were B2AR arrestin inactive, D2 ag-1 inactive, D2 PAM-1 inactive, D2 ag-2 inactive, D2 antagonist 55 and D2 PAM-2 inactive.
`Cc1ccc(S(=O)(=O)NNC(=O)CCC(=O)Nc2ccc(C)c(C)c2)cc1` gave B2AR arrestin inactive, D2 ag-1 inactive, D2 PAM-1 inactive, D2 ag-2 inactive, D2 antagonist 32 and D2 PAM-2 inactive.
`O=C(CCc1nc2ccccc2c(=O)[nH]1)NCc1ccco1` gave B2AR arrestin inactive, D2 ag-1 inactive, D2 PAM-1 inactive, D2 ag-2 inactive, D2 antagonist inactive and D2 PAM-2 inactive.

Assay outcomes: PubChem BioAssay, National Center for Advancing Translational Sciences (NCATS)
